The panel holds about 79,000 compounds, 15% with a hit somewhere; the sample as a whole holds those more often. A number with no mark means an inactive call. Calls of active or inactive are those of the source. Cut-off read from the data, not from the text of the source: active = growth inhibition above about 70%; inactive = the rest.

The nature of assay [1]: NCI Yeast Anticancer Drug Screen. Data for the rad50 strain (AID 155).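 Note: 0% = growth of vehicle-only cultures of the same strain.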 The conditions noted are these: S. cerevisiae rad50 strain growth inhibition; at 50.0 µM; stronger effect = higher value. In short, it runs like this:
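Compounds were tested on a yeast strain with an engineered DNA damage repair alteration; the reported value is growth inhibition normalised to vehicle treatment.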

The nature of assay [2]: NCI Yeast Anticancer Drug Screen. Data for the mec2-1 strain (AID 157). Particulars: S. cerevisiae mec2-1 strain, at 50.0 µM, stronger effect = higher value. In short, it runs like this: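 Test agents were screened against the mec2-1 yeast strain, with defined DNA repair or cell cycle alteration. Growth was scored as inhibition against vehicle-only controls.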
A short description of assay [3]: NCI Yeast Anticancer Drug Screen. Data for the sgs1 mgt1 strain (AID 161).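 Note: 0% = growth of cultures given vehicle only.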 Particulars: S. cerevisiae sgs1 mgt1 strain, at 50.0 µM, stronger effect = higher value. In short, it runs like this: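 Read-out: growth inhibition vs vehicle controls. Cells: mutant yeast strain deficient in DNA damage repair.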
Assay [4] is described as follows: NCI Yeast Anticancer Drug Screen. Data for the cln2 rad14 strain (AID 165).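 Note: 0% = growth equal to vehicle treated cultures.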 Particulars: S. cerevisiae cln2 rad14 strain, at 50.0 µM, stronger effect = higher value. In short, it runs like this: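 Growth of compound-exposed yeast (cln2 rad14 genotype) measured and expressed as inhibition relative to vehicle.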
A short description of assay [5]: NCI Yeast Anticancer Drug Screen. Data for the bub3 strain (AID 167). Particulars: S. cerevisiae bub3 mutant strain, at 50.0 µM, stronger effect = higher value. In short, it runs like this:
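Growth of a checkpoint-deficient yeast mutant is measured after compound exposure. Values represent inhibition relative to vehicle.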

A short description of assay [6]: NCI Yeast Anticancer Drug Screen. Data for the mlh1 rad18 strain (AID 175). The conditions noted are these: S. cerevisiae mlh1 rad18 strain growth inhibition; at 50.0 µM; stronger effect = higher value. In short, it runs like this:
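In this whole-cell yeast screen, a strain with altered DNA damage repair is challenged with compound, and its growth is measured against matched vehicle-treated controls.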

As for `COc1ccc(C2(C(OC)OC)NC(=O)N(Cc3ccccc3)C2=O)cc1` (stereo not given), the growth inhibition in assay [1] was 2.7%; in assay [2], -10.6%; in assay [3], -4.5%; in assay [4] it was -49.4%; in assay [5], -11.8%; in assay [6], -10.3%.

Turning to `CC(C)OC(=O)Oc1ccccc1Cl`, the growth inhibition in assay [1] was -18.5%; in assay [2], -21.1%; in assay [3] it was -13.6%; in assay [4] it was -6.9%; in assay [5], -3.35%; in assay [6] it was -22.4%.

As for `O=C1C2=C(Nc3cc([N+](=O)[O-])ccc3N2)OC1c1ccc(Cl)cc1Cl` (stereo not given), the growth inhibition is -2.35% in assay [1]; 23.4% in assay [2]; 5.2% in assay [3]; 10.7% in assay [4]; -7% in assay [5]; 13.2% in assay [6].

As to `CCCCC(O)C(=O)NCCC(=O)c1ccccc1` (stereo not given), the growth inhibition in assay [1] was -7.1%; in assay [2], 5.95%; in assay [3], 3.45%; in assay [4] it was 22.9%; in assay [5] it was 14.1%; in assay [6] it was 20.4%.

In the case of `Cc1cc(S(N)(=O)=O)c2ncccc2c1`, the growth inhibition is 1.8% in assay [1]; -3.5% in assay [2]; 2.35% in assay [3]; -33.1% in assay [4]; -8.4% in assay [5]; -3.2% in assay [6].

Take `COc1ccc(NC(=S)NN)cc1`: the growth inhibition in assay [1] is 2.95%; in assay [2] it was -7.75%; in assay [3] it was 18.9%; in assay [4], -6%; in assay [5], 13.9%; in assay [6] it was 6.2%.

As to `COC(=O)c1s/c(=N\C(=S)N(C)C)n(-c2ccc(Cl)cc2)c1C(=O)OC`, the growth inhibition was -0.4% in assay [1]; 2.25% in assay [2]; -4.1% in assay [3]; -40.1% in assay [4]; -21.9% in assay [5]; -3.2% in assay [6].

As to `O=C(NO)c1ccc(O)c(O)c1`, the growth inhibition is 2.1% in assay [1]; 14.4% in assay [2]; 5.55% in assay [3]; -8.25% in assay [4]; -8.45% in assay [5]; -39% in assay [6].

As to `O=C1NC(=O)C(CN2C(=O)/C(=C/c3cccc(O)c3)SC2=S)C(=O)N1`, the growth inhibition was -55.2% in assay [1]; -20.8% in assay [2]; -29.7% in assay [3]; -20.6% in assay [4]; -20.4% in assay [5]; -71.8% in assay [6].

`c1ccc(C2OCCO2)c(OCCOc2cc(OCCOc3ccccc3C3OCCO3)c(OCCOc3ccccc3C3OCCO3)cc2OCCOc2ccccc2C2OCCO2)c1`: the growth inhibition in assay [1] is -7.6%; in assay [2], -18.9%; in assay [3], -9.9%; in assay [4] it was 0.3%; in assay [5], -4.3%; in assay [6], 12.3%.

For the compound `NC(=O)N/N=C1/C=C2CCCCC2CC1` (stereo not given), the growth inhibition in assay [1] was 6.8%; in assay [2] it was 0.35%; in assay [3], -1%; in assay [4], 10.8%; in assay [5] it was -16.4%; in assay [6], 10.2%.

As to `O=C(CSc1c2ccccc2nc2ccccc12)Nc1ccccc1-c1ccccc1NC(=O)CSc1c2ccccc2nc2ccccc12`, the growth inhibition is 27.4% in assay [1]; 9.75% in assay [2]; 18.6% in assay [3]; 6.9% in assay [4]; 19% in assay [5]; 34.5% in assay [6].

With `CCOC(=O)c1c(N)sc2c1C(C(=O)OCC)CCC2` (stereo not given), the growth inhibition in assay [1] is -28.3%; in assay [2], -10.7%; in assay [3] it was 3.95%; in assay [4] it was -24.1%; in assay [5] it was 19.4%; in assay [6], -11.7%.

With `COc1ccc(-n2c(N)c(C#N)c(C#N)c2-c2ccco2)cc1`, the growth inhibition is 6.7% in assay [1]; 9% in assay [2]; -9.3% in assay [3]; -20.1% in assay [4]; -25.4% in assay [5]; -39% in assay [6].

As to `O=C(O)CCCC1=C2CCC(=O)C=C2CCC1`, the growth inhibition in assay [1] is -15.8%; in assay [2], -24.6%; in assay [3], -10.3%; in assay [4], 0.2%; in assay [5], -20.6%; in assay [6] it was -10.1%.

Regarding `C=C1C(=O)C23CC1C[C@H](OC(C)=O)C2C1(C)C(OC(C)=O)C[C@H](O)C(C)(C)[C@H]1C(O)[C@@H]3OC(C)=O` (stereo not given in full), the growth inhibition was 9.8% in assay [1]; -3.85% in assay [2]; 3.25% in assay [3]; -2.95% in assay [4]; 24.1% in assay [5]; 20.3% in assay [6].

For the compound `Cc1ccc(Cl)cc1NS(=O)(=O)c1ccccc1`, the growth inhibition in assay [1] is -4.35%; in assay [2] it was -31.1%; in assay [3] it was -2.8%; in assay [4], -14.3%; in assay [5], -22.8%; in assay [6], 5.55%.

`S=C1NC(/C=C/c2ccccc2)Nc2ccccc21` (stereo not given): the growth inhibition in assay [1] was 62.2%; in assay [2], 79.1% (active); in assay [3], 73% (active); in assay [4], 81.8% (active); in assay [5], 27.6%; in assay [6] it was 88.2% (active).

As to `OC1(Cc2ccccn2)CCCc2ccccc21` (stereo not given), the growth inhibition in assay [1] was 7.5%; in assay [2], 9.55%; in assay [3], -1.95%; in assay [4] it was -15.3%; in assay [5], -8.45%; in assay [6] it was 4.95%.

In the case of `CCCCCCCN=C(N)CSSCC(N)=NCCCCCCC`, the growth inhibition in assay [1] is 98.9% (active); in assay [2], 99% (active); in assay [3], 99.3% (active); in assay [4], 98.7% (active); in assay [5] it was 98.9% (active); in assay [6], 99.2% (active).

(Values after PubChem BioAssay (NCI).)
